Each structure is given as a SMILES string. Inconclusive results are not listed. A number with no mark means an inactive call. Active and inactive are the calls of the source. The call rests on the fitted dose curve; in most records, active means well fitted curve in the direction sought with a large enough effect in the repeat runs; inconclusive means weak or mixed curves; inactive means no such curve, though single readings can be large; an effect the other way counts as inactive or inconclusive.
On the % scale 0 is the no-effect control and ±100 the full control effect.

A short description of one assay: qHTS RealTime-Glo MT Cell Viability Assay in HepG2 cells - 40 hour (AID 1224870). Further: nearly all actives have a fitted effect of over 50% in size. The following applies: RealTime-Glo luminescence; series mostly up to 76.8 µM; activity change, negative = cytotoxic: at the top concentration. Put shortly: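 HepG2 cells (600/well) mixed with RealTime-Glo MT reagent, settled 5 h at 37 C/5% CO2 before compound addition. Nonlytic NanoLuc luminescence from viable-cell prosubstrate reduction read repeatedly during 40 h treatment at 37 C.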
Regarding `C=CCCC`, the “activity change, negative = cytotoxic” value was 1.07%.

`CC(C)(C)c1ccc(CCC=O)cc1`: the “activity change, negative = cytotoxic” value was 3.63%.

With `O=C(Nc1ccccc1)c1cc([N+](=O)[O-])ccc1Cl`, the “activity change, negative = cytotoxic” value was -7.32%.

For the compound `CC(C)=CCC[C@H](C)CCO`, the “activity change, negative = cytotoxic” value is 1.07%.

As to `CC(=O)Nc1ccn(C2COC(COC(=O)c3ccccc3)O2)c(=O)n1` (stereo not drawn), the “activity change, negative = cytotoxic” value was 3.21% [at 35.3 µM].

Regarding `N#C[C@@H]1CC(F)(F)CN1C(=O)CNC1CC2CCC(C1)N2c1ncccn1` (stereo partly drawn), the “activity change, negative = cytotoxic” value was -0.218%.

Turning to `CC(C)=CCCC(C)C=O` (stereo not drawn), the “activity change, negative = cytotoxic” value was -2.05%.

Turning to `C=CC(=O)NC(C)(C)C`, the “activity change, negative = cytotoxic” value was -0.0726%.

As to `C1=COCCC1`, the “activity change, negative = cytotoxic” value was -1.37%.

For `CCOC(OCC)OCC`, the “activity change, negative = cytotoxic” value is 5.43%.

In the case of `[O-][n+]1ccc(Cl)cc1`, the “activity change, negative = cytotoxic” value is 0.881%.

For `CC1(C)C(=O)NC(=O)N1CO`, the “activity change, negative = cytotoxic” value was 5.54%.

As for `CCCCCCCCS`, the “activity change, negative = cytotoxic” value was 0.524%.

For the compound `O=C(NC1CCN(CCc2c[nH]c3ccccc23)CC1)c1ccccc1`, the “activity change, negative = cytotoxic” value is -2.63% [at 35.3 µM].

In the case of `CCC(C(=O)O)c1ccc(N2Cc3ccccc3C2=O)cc1` (stereo not drawn), the “activity change, negative = cytotoxic” value was 3.97% [at 35.3 µM].

`Cc1ccccc1CCO`: the “activity change, negative = cytotoxic” value is -1.78%.

On to `O=c1[nH]nc(-c2ccc([N+](=O)[O-])o2)o1`, for which the “activity change, negative = cytotoxic” value is -6.18%.

In the case of `CCC(=O)O[C@]1(C(=O)COC)[C@@H](C)C[C@H]2[C@@H]3CCC4=CC(=O)C=C[C@]4(C)C3(F)[C@@H](O)C[C@@]21C` (stereo partly drawn), the “activity change, negative = cytotoxic” value was -11% [at 35.3 µM].

On to `O=C(OCCOCCOCCOC(=O)c1ccccc1)c1ccccc1`, for which the “activity change, negative = cytotoxic” value is 0.323%.

`COC(=O)c1cc(Cl)ccc1[N+](=O)[O-]`: the “activity change, negative = cytotoxic” value is 0.988%.

With `Cc1cccc(C)c1NC(=O)CN1CCCC1`, the “activity change, negative = cytotoxic” value was 0.375% [at 35.3 µM].

In the case of `COC(=O)/C=C/C(C)=C\C=C\C(C)=C\C=C\C=C(C)\C=C\C=C(C)\C=C\C(=O)O`, the “activity change, negative = cytotoxic” value is -6.63%.

Consider `CCc1ccc(C(=O)C(C)CN2CCCCC2)cc1` (stereo not drawn), for which the “activity change, negative = cytotoxic” value is 0.0241% [at 35.3 µM].

With `OCCOc1cccc(OCCO)c1`, the “activity change, negative = cytotoxic” value was -0.828%.

Turning to `C=CC(C)(O)CC/C=C(/C)CCC=C(C)C` (stereo not drawn), the “activity change, negative = cytotoxic” value is 1.07%.

On to `O=C(OC1C[C@H]2CC[C@@H](C1)[N+]21CCCC1)C(O)(c1ccccc1)c1ccccc1` (stereo partly drawn), for which the “activity change, negative = cytotoxic” value was -0.485% [at 35.3 µM].

For `CC(C)(Cc1c[nH]c2ccccc12)NCC(O)COc1ccccc1C#N` (stereo not drawn), the “activity change, negative = cytotoxic” value is -7.63% [at 35.3 µM].

In the case of `CNc1ccccc1`, the “activity change, negative = cytotoxic” value is 0.359%.

On to `CCCCCCC/C=C/C=O`, for which the “activity change, negative = cytotoxic” value was 4.88%.

For `NCCOCCOCCN`, the “activity change, negative = cytotoxic” value was 0.75%.

For `FC1(F)C(F)(F)C(F)(F)C2(F)C(F)(C1(F)F)C(F)(F)C(F)(F)C1(F)C(F)(F)C(F)(F)C(F)(F)C(F)(F)C12F` (stereo not drawn), the “activity change, negative = cytotoxic” value is -0.0354%.

`COc1ccnc2c1CCCCC2S(=O)c1nc2ccccc2[nH]1` (stereo not drawn): the “activity change, negative = cytotoxic” value is 0.827% [at 35.3 µM].

As to `CCCCCCCCCCCCCCCCN`, the “activity change, negative = cytotoxic” value is -5.17% [at 35.3 µM].

Take `FC(F)(Cl)C(F)(Cl)Cl`: the “activity change, negative = cytotoxic” value was 0.137%.

For the compound `Cc1cc(C)c(C)c(O)c1`, the “activity change, negative = cytotoxic” value is 0.947%.

For the compound `CC(=O)c1cccnc1`, the “activity change, negative = cytotoxic” value was 1.24%.

As for `Cc1c(Cl)cccc1[N+](=O)[O-]`, the “activity change, negative = cytotoxic” value is -1.86%.

Consider `CCN(CC)CC(=O)OCC(=O)[C@@]1(O)CC[C@H]2[C@@H]3CCC4=CC(=O)CC[C@]4(C)[C@H]3[C@@H](O)C[C@@]21C`, for which the “activity change, negative = cytotoxic” value was -0.0638% [at 35.3 µM].

For the compound `CCCc1ccc(OC)cc1`, the “activity change, negative = cytotoxic” value was 2.85%.

Another assay can be described thus: A CellTox Green Cytotoxicity Assay to monitor cytotoxicity in HEK293 cells - 40 hour (AID 1224871). Further: nearly all actives have a fitted effect of over 45% in size. Further: potency means the concentration at half of the fitted maximal effect. The following applies: CellTox Green fluorescence; series mostly up to 76.8 µM; cytotoxicity increase: at the top concentration. Put shortly: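 Dead-cell fluorescence measured kinetically: asymmetric cyanine dye, HEK293, 600 cells/well, 5 h settle, 23 nL cpd/DMSO, 37 C, reads 0–40 h every 8 h.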
Take `C=CCCC`: the “cytotoxicity increase” value was -0.26%.

Turning to `CC(C)(C)c1ccc(CCC=O)cc1`, the “cytotoxicity increase” value is 26.1%.

On to `O=C(Nc1ccccc1)c1cc([N+](=O)[O-])ccc1Cl`, for which the “cytotoxicity increase” value was 7.29%.

Consider `CC(C)=CCC[C@H](C)CCO`, for which the “cytotoxicity increase” value is 12.5%.

As to `CC(=O)Nc1ccn(C2COC(COC(=O)c3ccccc3)O2)c(=O)n1` (stereo not drawn), the “cytotoxicity increase” value was -9.07% [at 35.3 µM].

In the case of `N#C[C@@H]1CC(F)(F)CN1C(=O)CNC1CC2CCC(C1)N2c1ncccn1` (stereo partly drawn), the “cytotoxicity increase” value is -0.752%.

As for `CC(C)=CCCC(C)C=O` (stereo not drawn), the “cytotoxicity increase” value was 1.98%.

In the case of `C=CC(=O)NC(C)(C)C`, the “cytotoxicity increase” value was -13.5%.

As to `C1=COCCC1`, the “cytotoxicity increase” value was -2.16%.

`CCOC(OCC)OCC`: the “cytotoxicity increase” value was -4.99%.

`[O-][n+]1ccc(Cl)cc1`: the “cytotoxicity increase” value was -1.81%.

`CC1(C)C(=O)NC(=O)N1CO`: the “cytotoxicity increase” value was 2.06%.

For `CCCCCCCCS`, the “cytotoxicity increase” value is 1.26%.

On to `O=C(NC1CCN(CCc2c[nH]c3ccccc23)CC1)c1ccccc1`, for which the “cytotoxicity increase” value is 6.15% [at 35.3 µM].

As to `CCC(C(=O)O)c1ccc(N2Cc3ccccc3C2=O)cc1` (stereo not drawn), the “cytotoxicity increase” value was 4.42% [at 35.3 µM].

Take `Cc1ccccc1CCO`: the “cytotoxicity increase” value was 0.764%.

For `O=c1[nH]nc(-c2ccc([N+](=O)[O-])o2)o1`, the “cytotoxicity increase” value was 4.16%.

With `CCC(=O)O[C@]1(C(=O)COC)[C@@H](C)C[C@H]2[C@@H]3CCC4=CC(=O)C=C[C@]4(C)C3(F)[C@@H](O)C[C@@]21C` (stereo partly drawn), the “cytotoxicity increase” value was 1.96% [at 35.3 µM].

Take `O=C(OCCOCCOCCOC(=O)c1ccccc1)c1ccccc1`: the “cytotoxicity increase” value is 13.2%.

As to `COC(=O)c1cc(Cl)ccc1[N+](=O)[O-]`, the “cytotoxicity increase” value was -11.1%.

In the case of `Cc1cccc(C)c1NC(=O)CN1CCCC1`, the “cytotoxicity increase” value was 1.37% [at 35.3 µM].

With `COC(=O)/C=C/C(C)=C\C=C\C(C)=C\C=C\C=C(C)\C=C\C=C(C)\C=C\C(=O)O`, the “cytotoxicity increase” value was -1.51%.

`CCc1ccc(C(=O)C(C)CN2CCCCC2)cc1` (stereo not drawn): the “cytotoxicity increase” value is 5.84% [at 35.3 µM].

For the compound `OCCOc1cccc(OCCO)c1`, the “cytotoxicity increase” value was -8.86%.

Turning to `C=CC(C)(O)CC/C=C(/C)CCC=C(C)C` (stereo not drawn), the “cytotoxicity increase” value was 17%.

Regarding `O=C(OC1C[C@H]2CC[C@@H](C1)[N+]21CCCC1)C(O)(c1ccccc1)c1ccccc1` (stereo partly drawn), the “cytotoxicity increase” value is -8.38% [at 35.3 µM].

Turning to `CC(C)(Cc1c[nH]c2ccccc12)NCC(O)COc1ccccc1C#N` (stereo not drawn), the “cytotoxicity increase” value is -2.54% [at 35.3 µM].

On to `CNc1ccccc1`, for which the “cytotoxicity increase” value was 1.4%.

Consider `CCCCCCC/C=C/C=O`, for which the “cytotoxicity increase” value is 2.99%.

`NCCOCCOCCN`: the “cytotoxicity increase” value is -0.677%.

For `FC1(F)C(F)(F)C(F)(F)C2(F)C(F)(C1(F)F)C(F)(F)C(F)(F)C1(F)C(F)(F)C(F)(F)C(F)(F)C(F)(F)C12F` (stereo not drawn), the “cytotoxicity increase” value was -5.14%.

For the compound `COc1ccnc2c1CCCCC2S(=O)c1nc2ccccc2[nH]1` (stereo not drawn), the “cytotoxicity increase” value was -0.0414% [at 35.3 µM].

In the case of `CCCCCCCCCCCCCCCCN`, the Potency is 12 µM (active).

Consider `FC(F)(Cl)C(F)(Cl)Cl`, for which the “cytotoxicity increase” value was -0.604%.

For the compound `Cc1cc(C)c(C)c(O)c1`, the “cytotoxicity increase” value is -16.3%.

For `CC(=O)c1cccnc1`, the “cytotoxicity increase” value is -7.84%.

For `Cc1c(Cl)cccc1[N+](=O)[O-]`, the “cytotoxicity increase” value was 0.655%.

`CCN(CC)CC(=O)OCC(=O)[C@@]1(O)CC[C@H]2[C@@H]3CCC4=CC(=O)CC[C@]4(C)[C@H]3[C@@H](O)C[C@@]21C`: the “cytotoxicity increase” value is 4.71% [at 35.3 µM].

Regarding `CCCc1ccc(OC)cc1`, the “cytotoxicity increase” value is -2.7%.

The record behind these values is PubChem BioAssay (Tox21).
